Hits are enriched below; roughly 19% of the tested compounds scored in any of these assays.
IL-1B inflam inh – blocks inflammasome-driven IL-1 beta release | AID 743279 | activity change, % at 57.5 µM | 360,000 compounds, 4.7% hits | THP-1 LPS/ATP IL-1B secretion, AlphaLISA, 16 h; hits give low values; in the data active = activity change below about -50%; inconclusive = mostly about -30% to -49%; note: % is set by controls: 0 for no effect and ±100 for the full control effect
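THP-1 cells pretreated 1 hr with compounds (up to 57.5 uM final), then stimulated with LPS (250 ng/mL final) plus ATP (1.25 mM final); secreted IL-1B measured by AlphaLISA after 16 hr, decreased signal indicating inhibition.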
TDP1 cell CPT – DT40-hTDP1 cell growth loss with CPT | chicken DT40 Tdp1-/-;hTDP1 cells + 20 nM CPT, ATP luminescence, 48 h | Potency, µM (top dose mostly 46.2 µM), inactives show at the top dose activity change, negative = growth inhibition, actives largely listed as inhibitors | 420,000 compounds, 12% hits; note: potency is the fitted concentration of half-maximal effect; % is set by controls: 0 for no effect and ±100 for the full control effect; nearly all actives have a fitted effect of over 55% in size
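Chicken DT40 Tdp1-/- cells complemented with human TDP1, 400 cells/well, exposed to compounds plus 20 nM camptothecin for at least 48 h at 37 C; viability read as ATP content by CellTiter-Glo luminescence.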
DT40 TDP1 no CPT – qHTS for Inhibitors of human tyrosyl-DNA phosphodiesterase 1 (TDP1): qHTS in cells in absence of CPT. DT40 Tdp1-/- hTDP1 cells, no CPT, ATP luminescence, 48 h. Potency, µM (top dose mostly 46.2 µM), for inactives: at the highest dose activity change, negative = growth inhibition, usual class: inhibitors. 420,000 compounds, 15% hits; note: potency is the fitted concentration of half-maximal effect; % is set by controls: 0 for no effect and ±100 for the full control effect; nearly all actives have a fitted effect of over 55% in size
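Growth of hTDP1-complemented DT40 Tdp1-knockout cells is measured by ATP luminescence after at least 48 hr compound exposure at 37 °C, with DMSO substituting for the 20 nM CPT used in the parallel screen.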
Chronic BCR inh – inhibitors of chronic active B-cell receptor signaling; ABC-DLBCL IkBa-CBG/CBR reporter, luminescence ratio, 4 h; Potency, µM (highest dose often 46.1 µM), for the others: at the highest dose activity change, negative = inhibition, actives largely listed as inhibitors; 340,000 compounds, 0.05% hits; active = well fitted inhibition curve with a large enough effect in the signal ratio, with a control signal flat, not every such curve was filed as active; inconclusive = small, poorly fitted or top-dose-only effect, or effect the other way, or a change in a side signal; the % refers to the signal ratio;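 note: potency is the fitted concentration of half-maximal effect; plate controls were basal doxycycline-induced cells for no effect and cells given 10 µM MG132 for full effect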
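Concentration-response series (up to 46 uM) were applied to TMD8 dual-reporter cells for 4 h at 37C with doxycycline. Green/red ratio, after filter-overlap correction, defined %Activity; red signal alone was normalised to basal cells and zero luminescence.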
MCF10A rereplic – induces DNA re-replication in MCF 10a normal breast cells | Potency, µM (highest dose often 46.1 µM), for inactives: top-dose activity, positive = re-replication, usual class: activators | 350,000 compounds, 2.9% hits | MCF 10A DNA re-replication, Hoechst nuclear intensity, 48 h | AID 624296; note: potency is the fitted concentration of half-maximal effect; % of control where 0% means no effect; nearly all actives have a fitted effect of over 50% in size
SW480 rerep – inducers of DNA re-replication in SW480 colon cancer cells. Potency, µM (series often up to 46.1 µM), for the others: at the highest dose re-replication activation, hits mostly activators. 340,000 compounds, 1.8% hits. SW480 DNA re-replication, Hoechst DNA content imaging, 48 h. AID 624297; note: potency is the fitted concentration of half-maximal effect; % of control where 0% means no effect; nearly all actives have a fitted effect of over 55% in size
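Compounds, transferred as 23 nL by pin tool, were incubated with cells for 48 hr; DNA content per nucleus was then quantified by Hoechst staining and fluorescence plate imaging.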
* = called active by the depositor; ? = inconclusive; · = not tested or not shown; [ ] = remark or other dose. Unless noted, calls come from the whole dose curve; as a rule, active = well fitted curve in the direction sought with a large enough effect; inconclusive = small, poorly fitted or top-dose-only effect, or another doubt; inactive = no such curve, though single readings can be large; an effect the other way counts as inactive or inconclusive.

SMILES	IL-1B inflam inh	TDP1 cell CPT	DT40 TDP1 no CPT	Chronic BCR inh	MCF10A rereplic	SW480 rerep
COc1ccc(C(CNC(=O)c2ccc(-c3ccccc3)cc2)N(C)C)cc1OC (stereo not given)	?	?	?	-2.0%	?	?
COc1cnc(-c2ccccn2)nc1Sc1c(Cl)cccc1Cl	32.9	0.651µM*	0.92µM*	-27.6%	?	14.6µM*
CC(/C=N\Nc1nnc2c(n1)[nH]c1c(C)cccc12)=C\c1ccco1	64.8	9.2µM*	10.3µM*	?	7.4%	-1.3%
CCCC(=O)N1CCC1(C)C(=O)NS(=O)(=O)c1cccc(Cl)c1 (stereo not given)	26.9	-28.3%	1.9%	·	·	·
COc1ccc(-c2oc3ncn4nc(-c5ccccc5Br)nc4c3c2-c2ccc(OC)cc2)cc1	·	5.2%	?	·	·	·
O=c1nc(N/N=C/c2c[nH]c3ccccc23)cn[nH]1	12.0	-0.1%	?	-17.6%	-11.6%	-2.2%
Cc1cc(C)c2c(=O)cc(C(=O)Nc3sc4c(c3C(=O)NCc3ccccc3)CCCC4)oc2c1	·	1.5%	-20.4%	·	·	·
CC1(C)CC(=O)C2=C(C1)OC(N)=C(C#N)C2c1cc2c(cc1[N+](=O)[O-])OCO2 (stereo not given)	21.3	?	?	-0.1%	4.4%	-5.3%
Cn1c(=O)c2c(nc(CN3CCN(c4ccccc4F)CC3)n2CCCc2ccccc2)n(C)c1=O	-2.7	16.4µM*	20.6µM*	·	0.6%	-1.0%
CN1CCN(c2ccc(S(=O)(=O)N3CCOCC3)cc2NC(=O)COc2ccc(C#N)cc2)CC1	?	-10.2%	-0.1%	·	12.3%	-3.7%
CN(CC(=O)Nc1cccc(F)c1)CC(=O)Nc1cccc(S(=O)(=O)N2CCCCCC2)c1	?	16.4µM*	16.4µM*	-0.1%	16.2%	-8.6%
COC(=O)c1ccc(CSc2nc3c(c(=O)[nH]2)CCC3)cc1	27.5	?	20.6µM*	·	·	·
CCOC(=O)c1ccc(N2C(=O)c3n[nH]c(C)c3C2c2ccc(OC)cc2OC)cc1 (stereo not given)	-58.2*	?	23.1µM*	?	?	15.7%
O=C(c1ccccc1)c1ccc(Oc2ccc([N+](=O)[O-])cc2[N+](=O)[O-])cc1	-95.4*	?	?	·	11.6µM*	3.26µM*
CCOC(=O)C1=NNC(C(=O)OCC)C1c1ccccc1 (stereo not given)	27.7	?	1.6%	·	5.3%	0.2%
O=C(N/N=C/c1ccccc1OCc1ccccc1)c1cccnc1	8.8	?	29.1µM*	-1.2%	11.6%	?
CCCCc1nnc(NC(=O)C(C)Sc2nc(O)c(Cc3ccccc3)c(=O)[nH]2)s1 (stereo not given)	39.5	-2.2%	-0.2%	-3.8%	-2.8%	2.2%
Cc1ccccc1-c1ccccc1CN1[C@@H](C(C)C)COCCS1(=O)=O	-14.1	?	18.4µM*	?	?	0.8%
Cc1ccccc1N1C(=O)C(Oc2ccc(Cl)cc2)C1CNCCCOC(C)C (stereo not given)	-90.8*	?	25.9µM*	-1.3%	12.0%	15.9%
CSc1nn(Cc2ccc(F)cc2)c(N)c1S(=O)(=O)c1ccc(Cl)cc1	·	?	16.4µM*	·	·	·
Oc1ccc(Cl)cc1Nc1nc(NCC2CCCO2)c2ccccc2n1 (stereo not given)	·	·	·	·	23.1µM*	?
COc1ccc(NC(=O)CC2Sc3ncnn3C2=O)cc1 (stereo not given)	14.9	5.17µM*	11.6µM*	0.0%	?	2.7%
COc1cc2c(=O)c(C(=O)c3ccc(C)c(C)c3)cn(Cc3ccc(F)cc3)c2cc1OC	·	10.3µM*	18.4µM*	·	·	·
CCCCN(CC)S(=O)(=O)c1ccc(C(=O)Nc2nnc(-c3cccs3)o2)cc1	0.0	14.6µM*	10.3µM*	-0.7%	?	?
CC1CC(C)CN(C(C(=O)NC2CCCCC2)c2ccnc3ccccc23)C1 (stereo not given)	-3.8	?	?	·	·	·
SMILES	IL-1B inflam inh	TDP1 cell CPT	DT40 TDP1 no CPT	Chronic BCR inh	MCF10A rereplic	SW480 rerep
CS(=O)(=O)N(CC(=O)N1CCCC1)C1CCCCC1	-2.9	0.7%	3.7%	·	·	·
CC(C)CNS(=O)(=O)c1ccc(CCC(=O)NC2CCCC2)cc1	0.0	1.7%	24.7%	2.5%	1.03µM*	-61.4%
Cn1c(SCc2ccc(Br)cc2)nc2ccccc2c1=O	-1.0	?	11.6µM*	1.0%	20.6%	-7.8%
CN(CC(=O)c1c(N)n(C)c(=O)n(C)c1=O)c1ccccc1	22.0	?	8.4%	-1.4%	-1.1%	-2.2%
COc1cccc(Nc2nc(NCC3CCCO3)c3ccccc3n2)c1 (stereo not given)	-121.5*	6.51µM*	5.17µM*	?	?	2.7%
COC(=O)/C=C/c1ccc2c(c1)OCO2	-13.7	-5.8%	1.1%	1.5%	0.0%	0.1%
C/C(CCC(C)C)=N\Nc1cc(C)c2ccccc2n1	11.0	10.3µM*	7.31µM*	-0.1%	14.3%	-1.8%
O=C(Nc1ccc(N2CCCC2)cc1)c1ccc(Br)o1	-12.1	?	?	-1.4%	-1.3%	-0.8%
CC(C)c1ccc(C2CC(=O)Nc3cc4c(cc32)OCCO4)cc1 (stereo not given)	·	?	29.1µM*	·	·	·
CC(C)C[C@@H](C(=O)N[C@@H](C(=O)O)c1ccccc1)N1C(=O)N2CCc3c([nH]c4ccccc34)[C@@]2(C)C1=O	29.6	1.8%	-14.0%	-13.5%	0.4%	-1.4%
O=C(NNC(=O)C1CC=CCC1)c1ccccc1Cl (stereo not given)	2.0	10.5%	0.6%	?	0.8%	-3.3%
Cc1ccc(CNC(=O)c2ccc3c(=O)c(O)c(-c4ccc(C)cc4)[nH]c3c2)cc1	57.1	4.11µM*	6.51µM*	-0.4%	?	?
Cc1nc2c(F)c(F)c(C(F)(F)F)c(F)c2[nH]1	99.5	?	20.6µM*	?	-11.7%	-5.1%
CNc1ccccc(-c2ccc3ccccc3n2)c1=O	-2.9	?	23.1µM*	-0.1%	-5.1%	3.0%
COc1ccc(C(=O)Nc2ccc(N3CCN(C(=O)c4ccccc4C)CC3)cc2)cc1	?	8.2µM*	8.2µM*	-17.2%	?	22.0%
COc1cccc(-c2nccc(-n3ccnc3)n2)c1	·	9.0%	?	·	·	·
Cc1c(CCC(=O)NCc2cccc(Cl)c2)c(=O)oc2c(C)c(O)ccc12	·	-2.4%	-15.4%	·	·	·
COc1cc(/C=N/Nc2nc3ccccc3s2)cc([N+](=O)[O-])c1O	-10.0	?	?	?	-0.8%	-36.5%
